# Assay results as given in ChEMBL document CHEMBL2218924, “A broad activity screen in support of a chemogenomic map for kinase signalling research and drug discovery” (Biochem J, 2013).
# Assays:
# [1] = target: Mitogen-activated protein kinase 8 (Homo sapiens) (UniProt P45983); conditions: at 1 µM
# [2] = target: Mitogen-activated protein kinase 8 (Homo sapiens) (UniProt P45983); conditions: at 10 µM
# [3] = target: Mitogen-activated protein kinase 9 (Homo sapiens) (UniProt P45984); conditions: at 1 µM
# Sequence of Mitogen-activated protein kinase 9 (Homo sapiens) (P45984 whole entry, looked up): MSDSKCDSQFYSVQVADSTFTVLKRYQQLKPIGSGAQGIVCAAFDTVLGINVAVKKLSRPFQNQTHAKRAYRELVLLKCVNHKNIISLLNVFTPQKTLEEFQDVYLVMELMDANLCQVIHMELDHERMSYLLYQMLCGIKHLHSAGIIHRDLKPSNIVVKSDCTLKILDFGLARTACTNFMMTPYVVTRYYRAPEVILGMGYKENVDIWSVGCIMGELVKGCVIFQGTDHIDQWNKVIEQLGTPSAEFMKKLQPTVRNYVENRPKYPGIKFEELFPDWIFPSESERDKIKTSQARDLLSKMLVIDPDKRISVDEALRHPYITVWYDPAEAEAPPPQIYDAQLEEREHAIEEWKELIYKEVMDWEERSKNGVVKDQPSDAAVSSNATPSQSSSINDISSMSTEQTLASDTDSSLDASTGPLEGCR
# [4] = target: Mitogen-activated protein kinase 9 (Homo sapiens) (UniProt P45984); conditions: at 10 µM
# [5] = target: Mitogen-activated protein kinase 10 (Homo sapiens) (UniProt P53779); conditions: at 1 µM
# [6] = target: Mitogen-activated protein kinase 10 (Homo sapiens) (UniProt P53779); conditions: at 10 µM
# [7] = target: T1, Tyrosine-protein kinase JAK3 (Homo sapiens) (UniProt P52333); conditions: at 10 µM
# T1 sequence (whole entry): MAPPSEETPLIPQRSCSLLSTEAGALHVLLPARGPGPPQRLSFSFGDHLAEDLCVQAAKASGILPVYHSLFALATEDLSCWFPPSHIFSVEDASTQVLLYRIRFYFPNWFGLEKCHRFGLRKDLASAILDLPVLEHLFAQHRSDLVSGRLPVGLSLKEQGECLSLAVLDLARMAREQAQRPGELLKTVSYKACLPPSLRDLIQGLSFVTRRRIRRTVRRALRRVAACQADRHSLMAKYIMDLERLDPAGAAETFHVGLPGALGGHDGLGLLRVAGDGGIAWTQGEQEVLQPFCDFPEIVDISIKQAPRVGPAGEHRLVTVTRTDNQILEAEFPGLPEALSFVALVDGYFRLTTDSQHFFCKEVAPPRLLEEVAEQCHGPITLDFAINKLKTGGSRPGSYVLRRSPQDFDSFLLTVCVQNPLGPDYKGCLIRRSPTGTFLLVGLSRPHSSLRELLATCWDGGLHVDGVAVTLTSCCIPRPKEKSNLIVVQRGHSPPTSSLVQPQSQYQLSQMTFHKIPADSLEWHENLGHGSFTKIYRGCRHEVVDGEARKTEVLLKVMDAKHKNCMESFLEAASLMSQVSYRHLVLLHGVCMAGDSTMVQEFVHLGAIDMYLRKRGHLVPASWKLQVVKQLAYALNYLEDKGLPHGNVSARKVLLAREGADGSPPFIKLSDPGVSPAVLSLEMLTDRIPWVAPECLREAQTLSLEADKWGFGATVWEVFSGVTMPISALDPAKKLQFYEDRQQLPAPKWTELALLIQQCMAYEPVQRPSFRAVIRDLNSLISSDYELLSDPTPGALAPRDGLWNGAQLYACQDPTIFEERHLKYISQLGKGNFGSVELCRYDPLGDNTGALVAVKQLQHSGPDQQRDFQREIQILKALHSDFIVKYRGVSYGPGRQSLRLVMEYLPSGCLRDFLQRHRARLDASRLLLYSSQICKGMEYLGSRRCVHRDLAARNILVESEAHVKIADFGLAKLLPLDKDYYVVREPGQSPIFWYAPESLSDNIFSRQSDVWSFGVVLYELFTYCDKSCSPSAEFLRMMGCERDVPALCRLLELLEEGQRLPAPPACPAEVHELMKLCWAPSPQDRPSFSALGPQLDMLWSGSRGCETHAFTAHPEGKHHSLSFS
# [8] = target: LIM domain kinase 1 (Homo sapiens) (UniProt P53667); conditions: at 10 µM
# [9] = target: T2, Serine/threonine-protein kinase STK11 (Homo sapiens) (UniProt Q15831); conditions: at 10 µM
# T2 sequence (whole entry): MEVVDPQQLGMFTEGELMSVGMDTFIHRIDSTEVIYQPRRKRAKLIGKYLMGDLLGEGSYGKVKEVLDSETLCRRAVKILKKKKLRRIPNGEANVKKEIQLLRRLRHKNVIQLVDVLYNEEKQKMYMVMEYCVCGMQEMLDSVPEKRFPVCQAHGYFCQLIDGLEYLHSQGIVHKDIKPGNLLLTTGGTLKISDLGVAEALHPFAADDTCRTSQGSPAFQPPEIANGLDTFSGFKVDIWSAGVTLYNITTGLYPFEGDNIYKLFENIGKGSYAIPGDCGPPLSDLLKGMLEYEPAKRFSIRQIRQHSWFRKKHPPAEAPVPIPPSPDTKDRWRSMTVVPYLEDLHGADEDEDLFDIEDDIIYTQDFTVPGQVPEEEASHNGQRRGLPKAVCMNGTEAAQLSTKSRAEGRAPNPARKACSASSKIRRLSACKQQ
# [10] = target: Serine/threonine-protein kinase 10 (Homo sapiens) (UniProt O94804); conditions: at 1 µM
# Sequence of Serine/threonine-protein kinase 10 (Homo sapiens) (O94804 whole entry, looked up): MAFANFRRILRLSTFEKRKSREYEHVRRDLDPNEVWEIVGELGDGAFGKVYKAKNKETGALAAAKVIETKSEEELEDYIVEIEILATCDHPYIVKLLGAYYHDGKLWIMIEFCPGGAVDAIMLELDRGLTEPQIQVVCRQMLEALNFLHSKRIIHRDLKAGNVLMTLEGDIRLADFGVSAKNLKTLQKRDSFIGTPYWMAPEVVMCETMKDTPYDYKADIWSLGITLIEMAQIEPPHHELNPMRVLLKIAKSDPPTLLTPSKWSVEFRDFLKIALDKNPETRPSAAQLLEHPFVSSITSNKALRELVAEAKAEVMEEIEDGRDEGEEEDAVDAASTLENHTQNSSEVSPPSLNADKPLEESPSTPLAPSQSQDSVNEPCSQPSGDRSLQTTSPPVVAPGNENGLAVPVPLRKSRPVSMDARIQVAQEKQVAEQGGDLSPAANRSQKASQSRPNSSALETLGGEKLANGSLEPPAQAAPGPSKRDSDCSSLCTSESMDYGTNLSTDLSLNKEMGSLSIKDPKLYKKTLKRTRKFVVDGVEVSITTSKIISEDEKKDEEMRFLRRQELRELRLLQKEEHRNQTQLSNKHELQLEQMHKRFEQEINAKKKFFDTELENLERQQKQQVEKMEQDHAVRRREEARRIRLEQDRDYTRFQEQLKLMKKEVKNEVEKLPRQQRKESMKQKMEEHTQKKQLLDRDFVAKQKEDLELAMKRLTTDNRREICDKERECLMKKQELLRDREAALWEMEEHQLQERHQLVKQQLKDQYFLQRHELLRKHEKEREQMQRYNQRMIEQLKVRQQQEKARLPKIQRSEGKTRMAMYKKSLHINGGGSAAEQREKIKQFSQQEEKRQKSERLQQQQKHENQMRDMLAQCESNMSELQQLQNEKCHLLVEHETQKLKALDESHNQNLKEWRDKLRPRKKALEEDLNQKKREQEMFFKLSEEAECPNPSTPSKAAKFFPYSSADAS
# [11] = target: Serine/threonine-protein kinase 10 (Homo sapiens) (UniProt O94804); conditions: at 10 µM
# [12] = target: Vascular endothelial growth factor receptor 2 (Homo sapiens) (UniProt P35968); conditions: at 1 µM
# Sequence of Vascular endothelial growth factor receptor 2 (Homo sapiens) (P35968 whole entry): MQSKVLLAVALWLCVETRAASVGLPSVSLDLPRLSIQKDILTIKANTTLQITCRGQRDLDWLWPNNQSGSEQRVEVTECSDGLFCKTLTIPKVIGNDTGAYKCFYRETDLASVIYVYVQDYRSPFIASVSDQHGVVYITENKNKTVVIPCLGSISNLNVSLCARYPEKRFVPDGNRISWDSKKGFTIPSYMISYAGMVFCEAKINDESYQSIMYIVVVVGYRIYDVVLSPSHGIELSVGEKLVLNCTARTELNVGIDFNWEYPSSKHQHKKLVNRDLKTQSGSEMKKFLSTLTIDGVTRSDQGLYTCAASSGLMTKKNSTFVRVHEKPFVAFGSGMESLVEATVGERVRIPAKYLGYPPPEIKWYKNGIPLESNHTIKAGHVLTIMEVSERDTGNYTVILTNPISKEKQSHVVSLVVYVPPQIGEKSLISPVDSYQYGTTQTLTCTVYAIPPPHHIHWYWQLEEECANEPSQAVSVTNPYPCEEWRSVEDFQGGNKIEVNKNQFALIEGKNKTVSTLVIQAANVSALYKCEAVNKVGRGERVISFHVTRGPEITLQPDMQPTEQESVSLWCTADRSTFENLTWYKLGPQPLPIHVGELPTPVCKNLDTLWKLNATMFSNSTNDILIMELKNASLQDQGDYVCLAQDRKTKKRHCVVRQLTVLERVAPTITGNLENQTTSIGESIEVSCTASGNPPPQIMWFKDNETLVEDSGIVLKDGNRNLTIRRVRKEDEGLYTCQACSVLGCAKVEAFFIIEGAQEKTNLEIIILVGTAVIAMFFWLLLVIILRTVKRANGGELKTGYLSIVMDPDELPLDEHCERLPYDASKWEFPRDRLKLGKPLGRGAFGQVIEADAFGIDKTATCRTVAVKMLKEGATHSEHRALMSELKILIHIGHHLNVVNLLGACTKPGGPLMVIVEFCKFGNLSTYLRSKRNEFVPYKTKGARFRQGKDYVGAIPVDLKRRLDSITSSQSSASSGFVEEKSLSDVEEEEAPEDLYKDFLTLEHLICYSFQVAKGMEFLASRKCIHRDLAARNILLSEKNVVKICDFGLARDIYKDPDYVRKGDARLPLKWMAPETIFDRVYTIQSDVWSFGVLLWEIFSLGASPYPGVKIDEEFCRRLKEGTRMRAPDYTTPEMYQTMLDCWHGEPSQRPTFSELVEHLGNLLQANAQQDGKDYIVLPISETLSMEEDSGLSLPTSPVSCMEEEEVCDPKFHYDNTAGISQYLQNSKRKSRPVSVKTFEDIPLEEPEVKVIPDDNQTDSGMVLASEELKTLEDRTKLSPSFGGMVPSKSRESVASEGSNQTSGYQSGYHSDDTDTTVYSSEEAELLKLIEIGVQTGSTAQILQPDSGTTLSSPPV
# [13] = target: Vascular endothelial growth factor receptor 2 (Homo sapiens) (UniProt P35968); conditions: at 10 µM
# [14] = target: Tyrosine-protein kinase Lck (Homo sapiens) (UniProt P06239); conditions: at 1 µM
# Sequence of Tyrosine-protein kinase Lck (Homo sapiens) (P06239 2-509 limits assumed): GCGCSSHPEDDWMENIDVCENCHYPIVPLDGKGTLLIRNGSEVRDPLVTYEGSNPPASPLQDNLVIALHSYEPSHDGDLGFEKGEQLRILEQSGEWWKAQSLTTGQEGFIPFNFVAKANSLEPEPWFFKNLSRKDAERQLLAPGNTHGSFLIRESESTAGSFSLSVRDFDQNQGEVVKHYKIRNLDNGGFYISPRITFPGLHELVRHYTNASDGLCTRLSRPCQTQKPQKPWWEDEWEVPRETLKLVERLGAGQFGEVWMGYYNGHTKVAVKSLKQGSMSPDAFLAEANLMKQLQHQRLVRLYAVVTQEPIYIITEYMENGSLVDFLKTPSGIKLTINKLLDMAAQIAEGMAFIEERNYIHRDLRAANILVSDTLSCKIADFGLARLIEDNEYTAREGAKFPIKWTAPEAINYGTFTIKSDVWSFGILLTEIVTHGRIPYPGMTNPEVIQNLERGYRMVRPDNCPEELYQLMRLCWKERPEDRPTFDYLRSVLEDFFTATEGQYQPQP
# [15] = target: LIM domain kinase 1 (Homo sapiens) (UniProt P53667); conditions: at 1 µM
# [16] = target: T2, Serine/threonine-protein kinase STK11 (Homo sapiens); conditions: at 1 µM
# [17] = target: Tyrosine-protein kinase JAK2 (Homo sapiens) (UniProt O60674); conditions: at 10 µM
# Sequence of Tyrosine-protein kinase JAK2 (Homo sapiens) (O60674 whole entry): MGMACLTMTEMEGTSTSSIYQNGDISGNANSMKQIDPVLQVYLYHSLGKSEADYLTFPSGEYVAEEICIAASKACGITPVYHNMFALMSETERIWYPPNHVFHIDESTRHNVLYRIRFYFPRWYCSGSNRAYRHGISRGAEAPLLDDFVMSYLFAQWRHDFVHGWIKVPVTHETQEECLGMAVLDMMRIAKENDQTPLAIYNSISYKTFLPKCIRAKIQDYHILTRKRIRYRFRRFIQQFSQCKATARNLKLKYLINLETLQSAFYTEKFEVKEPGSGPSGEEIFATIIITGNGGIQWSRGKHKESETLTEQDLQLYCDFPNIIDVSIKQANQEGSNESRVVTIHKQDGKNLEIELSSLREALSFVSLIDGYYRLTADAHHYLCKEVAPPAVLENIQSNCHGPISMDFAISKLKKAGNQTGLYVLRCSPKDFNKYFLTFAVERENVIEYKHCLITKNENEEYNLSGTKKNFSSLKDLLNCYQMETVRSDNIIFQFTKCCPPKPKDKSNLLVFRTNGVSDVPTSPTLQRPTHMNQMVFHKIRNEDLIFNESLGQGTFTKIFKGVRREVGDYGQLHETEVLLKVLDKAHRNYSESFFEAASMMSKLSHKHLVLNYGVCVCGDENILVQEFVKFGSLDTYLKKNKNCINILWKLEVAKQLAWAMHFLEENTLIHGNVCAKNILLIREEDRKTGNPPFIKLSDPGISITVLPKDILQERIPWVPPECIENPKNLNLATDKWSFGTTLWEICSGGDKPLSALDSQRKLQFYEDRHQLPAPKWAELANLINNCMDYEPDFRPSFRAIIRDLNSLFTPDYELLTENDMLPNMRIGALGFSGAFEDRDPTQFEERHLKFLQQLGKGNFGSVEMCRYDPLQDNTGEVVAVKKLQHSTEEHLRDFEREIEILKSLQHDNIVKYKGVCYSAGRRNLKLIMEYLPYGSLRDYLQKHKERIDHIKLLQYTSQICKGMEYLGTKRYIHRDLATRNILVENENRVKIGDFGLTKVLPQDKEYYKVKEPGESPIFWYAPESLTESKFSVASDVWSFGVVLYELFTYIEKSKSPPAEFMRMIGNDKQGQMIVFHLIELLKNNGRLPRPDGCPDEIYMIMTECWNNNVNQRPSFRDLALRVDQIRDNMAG
# [18] = target: T1, Tyrosine-protein kinase JAK3 (Homo sapiens); conditions: at 1 µM
# [19] = target: Tyrosine-protein kinase JAK2 (Homo sapiens) (UniProt O60674); conditions: at 1 µM
# Sequence of Mitogen-activated protein kinase 8 (Homo sapiens) (P45983 whole entry): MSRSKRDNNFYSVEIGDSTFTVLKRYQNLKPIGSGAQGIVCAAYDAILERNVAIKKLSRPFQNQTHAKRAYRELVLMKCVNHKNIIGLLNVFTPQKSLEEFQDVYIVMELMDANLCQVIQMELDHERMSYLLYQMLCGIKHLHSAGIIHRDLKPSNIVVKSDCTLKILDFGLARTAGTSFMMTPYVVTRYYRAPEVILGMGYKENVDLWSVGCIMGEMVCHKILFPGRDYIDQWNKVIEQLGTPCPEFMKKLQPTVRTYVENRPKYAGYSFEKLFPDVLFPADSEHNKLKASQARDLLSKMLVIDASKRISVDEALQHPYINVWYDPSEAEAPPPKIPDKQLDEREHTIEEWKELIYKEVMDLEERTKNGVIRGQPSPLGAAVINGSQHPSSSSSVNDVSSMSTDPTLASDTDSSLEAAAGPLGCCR
SMILES,residual activity [1] [%],residual activity [2] [%],residual activity [3] [%],residual activity [4] [%],residual activity [5] [%],residual activity [6] [%],residual activity [7] [%],residual activity [8] [%],residual activity [9] [%],residual activity [10] [%],residual activity [11] [%],residual activity [12] [%],residual activity [13] [%],residual activity [14] [%],residual activity [15] [%],residual activity [16] [%],residual activity [17] [%],residual activity [18] [%],residual activity [19] [%]
CCOc1nc(NC(=O)Cc2cc(OC)ccc2OC)cc(N)c1C#N,-16,-6,-1,-11,-2,-2,,,,,,,,,,,,,
CC(C)[C@H](CO)Nc1nc(Nc2cc(N)cc(Cl)c2)c2ncn(C(C)C)c2n1,,,,,82,67,87,85,72,57,17,,,,,,,,
COc1ccc(-c2cnc3c(-c4ccsc4)cnn3c2)cc1,,,100,100,88,,92,,,,,88,68,139,,,,,
CCN1/C(=C/C(C)=O)Sc2ccc(OC)cc21,,,,,65,64,,,,,,,,,,,,,
O=C(NC(NC(=S)Nc1ccc(F)c([N+](=O)[O-])c1)C(Cl)(Cl)Cl)C(c1ccccc1)c1ccccc1 (centres undefined),,102,,,92,79,78,75,103,,,104,102,95,90,98,,,
NC(=O)c1cccc(-c2cc(Nc3ccc(OC(F)(F)F)cc3)ncn2)c1,,,,,,,,94,98,,,100,89,139,,95,,,
O=C1NC(=O)C(c2c[nH]c3ccccc23)=C1c1c[nH]c2ccccc12,,35,,,56,-3,6,50,97,39,15,16,2,78,,100,33,43,
CC(C)N(CCC(=O)c1ccc2ccccc2c1)Cc1ccccc1,,57,,86,80,84,45,85,,,,,85,,,,,78,
CN([C@@H](Cc1ccc(OS(=O)(=O)c2cccc3cnccc23)cc1)C(=O)N1CCN(c2ccccc2)CC1)S(=O)(=O)c1cccc2cnccc12,,,114,114,76,75,83,86,,,,,,144,99,,,,
O=C(O)/C=C/c1cc(Br)c(Br)c(Br)c1Br,108,72,100,72,99,46,34,71,38,94,58,99,81,77,105,93,58,102,87
N#Cc1c(NC(=O)c2cccc3ccccc23)sc2c1CCCC2,,,58,74,8,0,,82,93,90,92,,96,,92,86,92,,
Nc1n[nH]c2nc3ccccc3nc12,,,100,84,80,66,,67,88,88,78,,,,89,126,91,,98
O=C1Nc2ccc(Cl)cc2/C1=C/c1cc(Cl)c(O)c(Cl)c1,95,69,,,64,32,28,42,86,67,47,13,1,95,88,91,69,75,98
COc1ccc(Cl)cc1NC(=O)Nc1cc(C)nc2ccccc12,,,,,85,78,145,,95,96,96,,,,,,155,,124
Oc1cccc(-c2nc(N3CCOCC3)c3oc4ncccc4c3n2)c1,,77,,,91,,,,,96,87,,,,,,,,
O=c1c(-c2ccc(F)cc2)c(-c2ccncc2)[nH]n1-c1ccc(Cl)cc1,,,7,-10,-2,-2,,,,,99,102,54,,,,,,
O=C(Nc1ccc(Cl)cc1)c1ccccc1NCc1ccncc1,120,129,,,72,123,,,99,82,64,3,4,,,101,74,,129
O=C1NC(=O)C(c2cn(CCCn3ccnc3)c3ccccc23)=C1Nc1ccccc1,109,79,110,80,,68,2,41,103,21,6,73,22,130,,100,39,15,103
O=C1Cc2c([nH]c3ccc([N+](=O)[O-])cc23)-c2ccccc2N1,109,,104,101,70,66,101,,,102,110,52,42,22,,,106,101,
O=C1Nc2ccccc2/C1=C\c1c(Cl)[nH]c2ccccc12,,,,76,83,47,85,71,,84,36,,30,83,,,,,
